Reference: the supplement of paper PMC11738630

System: Salmonella enterica serovar Typhimurium 14028s
Assay: approximate change in surviving CFU after surface colonization relative to water-only control (log10 CFU/mL change); higher = more surviving bacteria (less inhibition of surface colonization)
Conditions: not stated (Biolog proprietary concentration), surface: plastic 96-well plate, 20-24 h at 25 °C

## N[C@@H](Cc1ccccc1)C(=O)O [L-Phenylalanine]
Biolog plate: PM2, Biolog well: H2
  approximate change in surviving CFU (log10): -0.322
Biolog plate: PM3, Biolog well: B8
  approximate change in surviving CFU (log10): -0.215

## NCCC[C@H](N)C(=O)O [L-Ornithine]
Biolog plate: PM2, Biolog well: H1
  approximate change in surviving CFU (log10): 0.708
Biolog plate: PM3, Biolog well: C12
  approximate change in surviving CFU (log10): 0.172

## O=C(O)[C@@H]1CCCN1 [L-Proline]
Biolog plate: PM1, Biolog well: A8
  approximate change in surviving CFU (log10): 0.107
Biolog plate: PM3, Biolog well: B9
  approximate change in surviving CFU (log10): 0.0858

## CC(C)[C@H](N)C(=O)O [L-Valine]
Biolog plate: PM2, Biolog well: H4
  approximate change in surviving CFU (log10): 0.15
Biolog plate: PM3, Biolog well: C2
  approximate change in surviving CFU (log10): -0.386

## N[C@@H](Cc1c[nH]cn1)C(=O)O [L-Histidine]
Biolog plate: PM2, Biolog well: G6
  approximate change in surviving CFU (log10): 1.01
Biolog plate: PM3, Biolog well: B3
  approximate change in surviving CFU (log10): 0.279

## C[C@@H](N)C(=O)O [D-Alanine]
Biolog plate: PM1, Biolog well: A9
  approximate change in surviving CFU (log10): 0.622
Biolog plate: PM3, Biolog well: C3
  approximate change in surviving CFU (log10): 0.343

## N[C@@H](CCC(=O)O)C(=O)O [L-Glutamic Acid]
Biolog plate: PM1, Biolog well: B12
  approximate change in surviving CFU (log10): 1.24
Biolog plate: PM3, Biolog well: A12
  approximate change in surviving CFU (log10): 0.279

## NCC(=O)O [Glycine]
Biolog plate: PM2, Biolog well: G5
  approximate change in surviving CFU (log10): 0.494
Biolog plate: PM3, Biolog well: B2
  approximate change in surviving CFU (log10): 0.15

## C[C@@H](O)[C@H](N)C(=O)O [L-Threonine]
Biolog plate: PM1, Biolog well: G4
  approximate change in surviving CFU (log10): 1.03
Biolog plate: PM3, Biolog well: B11
  approximate change in surviving CFU (log10): -0.129

## N[C@H](CC(=O)O)C(=O)O [D-Aspartic Acid]
Biolog plate: PM1, Biolog well: D2
  approximate change in surviving CFU (log10): 1.01
Biolog plate: PM3, Biolog well: C5
  approximate change in surviving CFU (log10): 0.816

## N[C@H](CO)C(=O)O [D-Serine]
Biolog plate: PM1, Biolog well: B1
  approximate change in surviving CFU (log10): 1.14
Biolog plate: PM3, Biolog well: C8
  approximate change in surviving CFU (log10): 0.279

## CC(N)=O [Acetamide]
Biolog plate: PM2, Biolog well: G1
  approximate change in surviving CFU (log10): -0.365
Biolog plate: PM3, Biolog well: E4
  approximate change in surviving CFU (log10): -1.76

## C[C@H](N)C(=O)O [L-Alanine]
Biolog plate: PM1, Biolog well: G5
  approximate change in surviving CFU (log10): 0.987
Biolog plate: PM3, Biolog well: A7
  approximate change in surviving CFU (log10): 0.129

## N[C@@H](CCO)C(=O)O [L-Homoserine]
Biolog plate: PM2, Biolog well: G7
  approximate change in surviving CFU (log10): 0.923
Biolog plate: PM3, Biolog well: C11
  approximate change in surviving CFU (log10): 0.365

## N[C@@H](CC(=O)O)C(=O)O [L-Aspartic Acid]
Biolog plate: PM1, Biolog well: A7
  approximate change in surviving CFU (log10): 0.644
Biolog plate: PM3, Biolog well: A10
  approximate change in surviving CFU (log10): 0.451

## O=C(O)CO [Glycolic Acid]
Biolog plate: PM1, Biolog well: F9
  approximate change in surviving CFU (log10): 0.736
Biolog plate: PM2, Biolog well: E9
  approximate change in surviving CFU (log10): 0.644

## NC(=O)[C@H]1O[C@@H](O)[C@H](O)[C@@H](O)[C@@H]1O [Glucuronamide]
Biolog plate: PM1, Biolog well: H7
  approximate change in surviving CFU (log10): 1.03
Biolog plate: PM3, Biolog well: E6
  approximate change in surviving CFU (log10): 0.622

## Nc1ncnc2c1ncn2[C@@H]1O[C@H](CO)[C@@H](O)[C@H]1O [Adenosine]
Biolog plate: PM1, Biolog well: E12
  approximate change in surviving CFU (log10): 0.622
Biolog plate: PM3, Biolog well: F3
  approximate change in surviving CFU (log10): 0.751

## N=C(N)NCCC[C@H](N)C(=O)O [L-Arginine]
Biolog plate: PM2, Biolog well: G4
  approximate change in surviving CFU (log10): 0.966
Biolog plate: PM3, Biolog well: A8
  approximate change in surviving CFU (log10): 0.236

## Cc1cn([C@H]2C[C@H](O)[C@@H](CO)O2)c(=O)[nH]c1=O [Thymidine]
Biolog plate: PM1, Biolog well: C12
  approximate change in surviving CFU (log10): 1.5
Biolog plate: PM3, Biolog well: F9
  approximate change in surviving CFU (log10): -0.193

## NCCc1ccc(O)cc1 [Tyramine]
Biolog plate: PM1, Biolog well: H4
  approximate change in surviving CFU (log10): 0.537
Biolog plate: PM3, Biolog well: E3
  approximate change in surviving CFU (log10): -1.37

## OC[C@H]1O[C@H](OC[C@H]2O[C@H](OC[C@H]3O[C@H](O[C@]4(CO)O[C@H](CO)[C@@H](O)[C@@H]4O)[C@H](O)[C@@H](O)[C@@H]3O)[C@H](O)[C@@H](O)[C@H]2O)[C@H](O)[C@@H](O)[C@H]1O [Stachyose]
Biolog plate: PM2, Biolog well: D5
  approximate change in surviving CFU (log10): 1.37

## N[C@@H](CO)C(=O)O [L-Serine]
Biolog plate: PM1, Biolog well: G3
  approximate change in surviving CFU (log10): 1.07
Biolog plate: PM3, Biolog well: B10
  approximate change in surviving CFU (log10): 0.107

## NCCCCN [Putrescine]
Biolog plate: PM2, Biolog well: H8
  approximate change in surviving CFU (log10): 0.322
Biolog plate: PM3, Biolog well: D11
  approximate change in surviving CFU (log10): -0.3

## O=c1[nH]cnc2c1ncn2[C@@H]1O[C@H](CO)[C@@H](O)[C@H]1O [Inosine]
Biolog plate: PM1, Biolog well: F12
  approximate change in surviving CFU (log10): 1.65
Biolog plate: PM3, Biolog well: F12
  approximate change in surviving CFU (log10): -0.365

## O=c1ccn([C@@H]2O[C@H](CO)[C@@H](O)[C@H]2O)c(=O)[nH]1 [Uridine]
Biolog plate: PM1, Biolog well: D12
  approximate change in surviving CFU (log10): 1.74
Biolog plate: PM3, Biolog well: F11
  approximate change in surviving CFU (log10): -0.236

## NC(=O)C[C@H](N)C(=O)O [L-Asparagine]
Biolog plate: PM1, Biolog well: D1
  approximate change in surviving CFU (log10): 0.944
Biolog plate: PM3, Biolog well: A9
  approximate change in surviving CFU (log10): 0.451

## CC[C@H](C)[C@H](N)C(=O)O [L-Isoleucine]
Biolog plate: PM2, Biolog well: G9
  approximate change in surviving CFU (log10): 0.794
Biolog plate: PM3, Biolog well: B4
  approximate change in surviving CFU (log10): -0.0429

## CC(C)C[C@H](N)C(=O)O [L-Leucine]
Biolog plate: PM2, Biolog well: G10
  approximate change in surviving CFU (log10): 0.451
Biolog plate: PM3, Biolog well: B5
  approximate change in surviving CFU (log10): -0.236
